SMILES strings stand for the structures. About 2,100 (0.57%) of roughly 370,000 compounds were called active.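 The calls were made as follows: active = inhibition above mean plus 3 SD of compounds lying within the high and low control bounds (cut at about 19% in these data); inactive = the rest.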 Shown is part of a subset that was picked to be rich in actives.

In this experiment the target is Group 3 secretory phospholipase A2 (Homo sapiens) (UniProt Q9NZ20). In words: HGIII-sPLA2 enzyme inhibition – biochemical, QFRET, BODIPY PC-A2 liposome substrate, primary screen (AID 743126).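 Also: 0% = median of test compound wells and 100% = no enzyme DMSO wells.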 Conditions: QFRET BODIPY PC-A2 liposome hydrolysis, fluorescence; at 12.2 µM; hits give high values.
Sequence of Group 3 secretory phospholipase A2 (Homo sapiens) (Q9NZ20 whole entry, looked up): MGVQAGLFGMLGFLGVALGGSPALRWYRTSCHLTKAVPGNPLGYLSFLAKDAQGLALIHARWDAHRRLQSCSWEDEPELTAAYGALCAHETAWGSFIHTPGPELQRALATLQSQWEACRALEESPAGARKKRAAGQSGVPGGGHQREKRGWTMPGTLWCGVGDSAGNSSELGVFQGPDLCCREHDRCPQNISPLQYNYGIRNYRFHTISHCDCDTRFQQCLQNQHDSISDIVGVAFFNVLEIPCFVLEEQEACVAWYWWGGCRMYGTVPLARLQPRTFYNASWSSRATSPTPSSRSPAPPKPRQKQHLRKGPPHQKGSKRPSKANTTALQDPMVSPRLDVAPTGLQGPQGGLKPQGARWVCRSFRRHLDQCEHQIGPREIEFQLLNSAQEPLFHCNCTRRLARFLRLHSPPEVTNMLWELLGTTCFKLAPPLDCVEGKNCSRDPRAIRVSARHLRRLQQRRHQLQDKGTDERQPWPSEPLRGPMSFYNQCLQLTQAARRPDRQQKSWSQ
The inhibition is the relative decrease from the control value, in per cent. Regarding `Cc1cc(C)nc(NC(=S)N2CCN(c3ccc(C(F)(F)F)cn3)CC2)c1`, the inhibition is 11.2% (inactive).

In the case of `CCCCn1c(=S)[nH]c2ccccc2c1=O`, the inhibition was 25.3% (active). With `C=CCN1C(=O)[C@@H](CC(=O)N2CCN(C(=O)c3ccco3)CC2)[C@]2(C(=O)OC)CCCCC=C12`, the inhibition is 13.7% (inactive). With `COC(=O)[C@@]12CCCCC=C1N(CCc1ccc(Cl)cc1)C(=O)[C@H]2CC(=O)NCc1ccc(OC)c(OC)c1` the figure was -15% (inactive); with `CC(C)CNS(=O)(=O)CC1NCCc2ccccc21` (configuration not stated), 3.21% (inactive); with `CC(c1ccc(N)cc1)c1cn(C)c2ccccc12` (configuration not stated), 13.1% (inactive). With `CC(C(=O)Nc1ccc(F)c(F)c1F)N1CCCCCC1` (configuration not stated) the figure was 7.49% (inactive). With `C/C(=N\NC(=O)CSc1nc2ccccc2c(=O)n1-c1ccccc1C)c1cccs1` the figure was 25.2% (active). In the case of `C[C@@H]1ON(C)[C@H]2C[C@H]3c4[nH]c5cccc(-c6ccc7c(c6)OCO7)c5c4CCN3C[C@@H]12`, the inhibition was -5.9% (inactive). Turning to `O=C(C1CCCN1S(=O)(=O)c1ccccc1)N1CCc2ccccc2C1` (configuration not stated), the inhibition is -2.35% (inactive). With `CC(C)(C)c1cc2cccnc2n1Cc1ccccc1`, the inhibition is 8.03% (inactive). In the case of `CCCCCCCCNS(=O)(=O)/C=C/c1cc(C)ccc1CNC(=O)OC(C)(C)C`, the inhibition was -4.97% (inactive). The result for `O=C(N/N=C/c1cc(Cl)cc([N+](=O)[O-])c1O)C(O)(c1ccccc1)c1ccccc1` reads 21.2% (active); that for `COCC(=O)N[C@@H]1C[C@@H]2O[C@@H](CO)CC[C@@H]2O[C@@H]1CCc1ccc(-c2ccccc2)cc1`, -1.64% (inactive). With `COC(=O)C1CN(Cc2cn(Cc3ccc(F)cc3)nn2)CCS(=O)(=O)N1Cc1ccc(Cl)cc1` (configuration not stated) the figure was -11.8% (inactive); with `COC(=O)[C@H](C(C)C)N(CCc1cn(Cc2ccccc2)nn1)S(=O)(=O)c1ccc(F)cc1Br`, -2.33% (inactive); with `Cc1ccccc1NC(=O)COC(=O)c1ccc(Sc2ncn[nH]2)c([N+](=O)[O-])c1`, -13.9% (inactive). Regarding `O=C(C1CCN(S(=O)(=O)c2ccccc2)CC1)N1CCN(C2CCCCC2)CC1`, the inhibition was 8.19% (inactive). With `Cc1ccc(CC2(C)C(=O)Nc3ccc(OC(F)(F)F)cc32)cc1` (configuration not stated) the figure was -5.51% (inactive).

As for `O=C(CN1CCC(NC(=O)NCc2ccccc2)CC1)Nc1ccc2c(c1)OCCO2`, the inhibition was 4.02% (inactive). With `O=C(NC1CCC1)c1ccc(C#CC2CC2)cn1` the figure was 8.79% (inactive); with `CC(C)(C)c1ccc(C(=O)Nc2cc(Cl)c(Br)cc2C(=O)O)cc1`, -12.9% (inactive). The result for `CC1CCN(c2ccc(C(=O)O)cc2NS(=O)(=O)c2ccc(Br)s2)CC1` reads -18.5% (inactive); that for `COC(CNC(=O)[C@H](Cc1ccccc1)NC1(C(=O)NC2CCCCC2)CCCCC1)OC`, -3.08% (inactive).

Regarding `CCCc1cc(-c2n[nH]c(=S)n2Cc2ccccc2)cs1`, the inhibition is 2.87% (inactive). The result for `Cc1ccccc1CS(=O)(=O)Cc1ccc(C(=O)Nc2ccc(Cl)cc2)o1` reads -4.56% (inactive); that for `O=C(CSc1nnc(-c2cccs2)n1Cc1ccco1)c1ccc2c(c1)OCO2`, -35.9% (inactive); that for `CC(C)CNc1cccc2c1S(=O)(=O)N(Cc1cn(Cc3ccccc3C(F)(F)F)nn1)Cc1ccccc1O2`, 6.58% (inactive). With `CN(C)[C@H]1CCN(c2cccc3c2S(=O)(=O)N2CC[C@H](C2)O3)C1` the figure was -0.04% (inactive); with `CCCCC(=O)N[C@@H]1CC[C@@]23CCCN2C(=O)CCC[C@H]3[C@H]1C`, 7.19% (inactive); with `CN(CC(=O)Nc1ccc(OC(F)(F)F)cc1)C(=O)C1CCC1`, 14.1% (inactive). Consider `CCC(NC(=O)C1C2C=CC3(CN(Cc4ccccc4)C(=O)C13)O2)c1ccccc1` (configuration not stated), for which the inhibition was -3.46% (inactive).

Regarding `COc1ccccc1OCCn1c(SCC(N)=O)nc2ccccc21`, the inhibition was 22.2% (active). Consider `O=C(NNC(=S)NC1CC2CCC1C2)c1ccc(Cl)cc1` (configuration not stated), for which the inhibition was 19.4% (active). With `N#Cc1ccc(OC[C@@H](O)CN2CCC(C(O)(c3ccccc3)c3ccccc3)CC2)c(F)c1` the figure was -15.8% (inactive); with `COCCN(C(=O)c1ccco1)c1nnc(-c2ccc(OC)cc2)s1`, -1.24% (inactive). The result for `COc1cc(C(=O)NCC(=O)NCCSc2ccc(Br)cc2)cc(OC)c1OC` reads -0.46% (inactive).

For the compound `COc1ccc(C(=O)Nc2sc(C)c(C)c2CN2CCOCC2)cc1`, the inhibition is 21.9% (active).

In the case of `CCOC(=O)C1(Cc2cccc(OC)c2)CCCN(S(=O)(=O)c2cccnc2)C1` (configuration not stated), the inhibition was 1.51% (inactive). In the case of `Cc1cc(=O)n(C)c(=O)n1CCCNc1ccccc1`, the inhibition was -0.01% (inactive). The result for `CN(C)S(=O)(=O)c1cccc(NC(=S)N/N=C/C(=O)c2ccccc2)c1` reads 24% (active). With `N#CCC[C@H]1CC[C@]2(CCCN(Cc3ccc(Cl)cc3)C2)O1` the figure was 5.78% (inactive). The result for `C[C@@H]1CN([C@@H](C)CO)C(=O)c2cccc(NC(=O)Nc3cccc4ccccc34)c2O[C@H]1CN(C)S(=O)(=O)c1ccccc1F` reads -21.9% (inactive).

Consider `Cc1ccc(-n2c(SCC(=O)Nc3cccc4ccccc34)nnc2-c2ccccn2)cc1`, for which the inhibition is -5.54% (inactive). `O=C(OC12CC3CC(CC(C3)C1)C2)c1ccc(NCc2cc(O)ccc2O)cc1`: the inhibition is 42.5% (active).

For `Cc1cccc(N(Cc2ccccc2)C(=O)c2cc(S(=O)(=O)N3CCOCC3)ccc2F)c1`, the inhibition is -1.09% (inactive). `COC(=O)C12C=C3CC(c4ccccc4)=C3C(=O)N1Cc1[nH]c3ccccc3c1C2` (configuration not stated): the inhibition is -7.07% (inactive).

On to `COc1cc(NS(=O)(=O)c2ccc3ccccc3c2)c2ncccc2c1`, for which the inhibition is 23.8% (active). On to `Cc1ccc(-n2c(SCC(=O)Nc3ccc(S(=O)(=O)Nc4nccs4)cc3)nnc2-c2cccnc2)cc1`, for which the inhibition is -21.7% (inactive). For `CN(C)S(=O)(=O)c1cccc(C(=O)N/N=C\c2ccco2)c1`, the inhibition is 1.45% (inactive). As to `O=c1cnnc(Nc2ccccc2)[nH]1`, the inhibition is 6.17% (inactive).

As for `Cc1ccc(C2CC(c3cccc(Br)c3)n3nc(N)nc3N2)cc1` (configuration not stated), the inhibition was 9.36% (inactive). Regarding `CSc1ccc(C=Nn2c(-c3ccc(F)cc3)n[nH]c2=S)cc1`, the inhibition was 6.63% (inactive). Take `CCCCn1c(N)c(N(CCOC)C(=O)COc2c(C)cccc2C)c(=O)[nH]c1=O`: the inhibition was 21.9% (active).

Turning to `COc1ccc(CSc2nnc(SCC(=O)Nc3ccccc3C(F)(F)F)s2)cc1`, the inhibition is -11.2% (inactive). The result for `Cc1sc2nc(SCC(=O)c3ccc(O)c(O)c3)n(Cc3ccco3)c(=O)c2c1C` reads 23.9% (active); that for `Cc1nn(C)c(C(=O)NNC(=S)NC2CCCCC2)c1Cl`, 4.69% (inactive).

These data come from PubChem BioAssay AID743126 (The Scripps Research Institute Molecular Screening Center, 2013).
